According to PubChem BioAssay AID1478 (National Center for Advancing Translational Sciences (NCATS), 2009):
About 860 (0.43%) of roughly 200,000 compounds were called active. This excerpt belongs to a sample that is enriched for actives. Some structures have more than one record in an assay (separate samples or runs), and their calls can disagree. Unmarked numbers belong to inactive results. The call rests on the fitted dose curve; in most records, active means well fitted inhibition curve with a large enough effect; inconclusive means small, poorly fitted or top-dose-only effect; inactive means flat fitted curve, though single readings scatter.

molecular target: Cruzipain (Trypanosoma cruzi) (UniProt P25779); assay: qHTS Assay for Promiscuous and Specific Inhibitors of Cruzain (with detergent); conditions: purified cruzain, Z-FR-AMC fluorescence, 0.01% Triton; further: nearly all actives have a fitted effect of over 40% in size
Protocol: Cruzain (3.4.22.51) is a cysteine protease from the tropical parasite Trypanosoma cruzi. Dual qHTS experiment was performed against the NCGC compound collection in order to 1) identify novel inhibitors of the enzyme and 2) profile the compound collection for promiscuous inhibitors operating via colloidal aggregation (by performing detergent-free and detergent-containing comparison screens). Cruzain was assayed by the use of fluorogenic coumarin-based substrate Z-FR-AMC: proteolytic cleavage releases AMC, whose fluorescence is measured at 360 nm excitation and 450 nm emission. Purified cruzain was supplied by the labs of Prof. James McKerrow and Brian Shoichet, UC San Francisco.
This assay had 0.01% Triton X-100 concentration. See also releated assay "qHTS Assay for Promiscuous and Specific Inhibitors of Cruzain (without detergent)" with 0.00005% Triton X-100.
See following references for additional details:
Assay Provider: Shoichet, Brian; University of California, San Fancisco
Screening Center PI: Austin, C.P.
Screening Center: NIH Chemical Genomics Center [NCGC]
Buffer: 100 mM Sodium Acetate, pH 5.5, 5 mM DTT, Triton X-100 concentration: 0.01%.
Buffer in columns 3 and 4 as negative control (no enzyme).
Substrate solution: 2 uM final concentration of Z-FR-AMC (catalog number I-1160, Bachem) dispensed throughout the plate.
Enzyme: 1.5 nM Cruzain final concentration in columns 1, 2, 5-48. Column 1 is neutral (100% activity). Column 2 contained titration of covalent inhibitor K11777, starting concentration 1 mM, then 1:2 dilution in duplicate).
Three uL of enzyme or buffer were dispensed to 1536-well Greiner black solid bottom plates. Compounds and controls (23 nL) were transferred via Kalypsys PinTool. The plates were incubated for 15 min at room temperature, and then 1 uL of substrate solution was added to start the reaction. The plates were immediately transferred to and read 4 times every 30 seconds for 2 min on ViewLux High-throughput CCD imager (Perkin-Elmer) using 360 nm excitation and 450 nm emission fluorescence protocol. The fluorescence intensity difference between the third and the first time points (time lapse of 60 seconds) was used to compute reaction progress.
Potency means the concentration at half of the fitted maximal effect.

Chain of Cruzipain (Trypanosoma cruzi) (P25779 123-467 limits assumed): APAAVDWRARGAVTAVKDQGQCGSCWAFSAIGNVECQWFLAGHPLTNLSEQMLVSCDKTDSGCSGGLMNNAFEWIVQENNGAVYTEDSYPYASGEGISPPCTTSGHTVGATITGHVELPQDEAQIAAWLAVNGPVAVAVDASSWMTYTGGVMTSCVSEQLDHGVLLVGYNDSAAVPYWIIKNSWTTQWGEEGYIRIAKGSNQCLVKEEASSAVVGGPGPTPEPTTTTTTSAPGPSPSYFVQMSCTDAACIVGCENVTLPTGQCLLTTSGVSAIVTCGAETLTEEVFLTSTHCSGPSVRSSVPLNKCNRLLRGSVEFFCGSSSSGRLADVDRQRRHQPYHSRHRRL

Structure (SMILES) | max response, negative = inhibition | Potency
CCOc1ccc(NC(=O)c2cc3c(=O)n(Cc4cccs4)ccc3nc2C)cc1 | -4.36% | –
O=C(NCc1ccccn1)c1cc(-c2ccccc2Cl)on1 | -2.6% | –
COc1ccc(Cl)cc1NC(=O)CNc1ccccc1F | -7.98% | –
CC(=O)c1ccc(NC(c2ccc(F)cc2)c2nnc(-c3ccccc3)o2)cc1 (stereo not given) | -5.26% | –
O=C(CS(=O)(=O)c1cccc2nsnc12)N1CCN(c2cccc(Cl)c2)CC1 | -2.29% | –
Cc1ccc(-c2onc(C)c2C)cc1S(=O)(=O)Nc1ccccn1 | -0.474% | –
Clc1ccccc1CSc1nncn2c1cc1occc12 | -2.67% | –
CC(=O)N1CCCc2cc(S(=O)(=O)N3CCC(C(=O)NC4CCCCC4)CC3)ccc21 | -0.0735% | –
c1ccc(CSc2nnc(-c3ccco3)c(-c3ccco3)n2)cc1 | – | 14.1 µM (active)
COc1ccccc1CNC(=O)c1ccc(CS(=O)c2ccccc2Cl)o1 (stereo not given) | -8.94% | –
Cc1ccc(-c2cn3c(n2)sc2cc(C(=O)NCc4cccs4)ccc23)c(C)c1 | -2.89% | –
CCc1ccc(NC(=O)c2cnc3c(-c4ccccc4)c(C)nn3c2C)cc1 | -6.46% | –
O=C(NCc1ccccc1Cl)C1=Cc2cc(Br)ccc2OC1 | -4.23% | –
COc1cc(Cl)c(NC(=O)C(NS(=O)(=O)c2cccs2)C(C)C)c(OC)c1 (stereo not given) | -0.797% | –
Oc1c(Cl)cc(Cl)c(Cl)c1Cc1c(O)c(Cl)cc(Cl)c1Cl | -22.8% | 25.1 µM (active)
CC(C)C[C@H](NC(=O)[C@@H]1O[C@H]1C(=O)O)C(=O)NCCCCN=C(N)N | – | 0.0562 µM (active)
O=C(NCc1ccco1)c1cc(-c2cccnc2)nc2ccc(Cl)cc12 | -13.8% | –
COc1ccc(N2C(=O)CSC23C(=O)N(Cc2cccc(F)c2)c2ccccc23)cc1Cl (stereo not given) | -6.49% | –
O=C(CCc1nc(CN2CCN(S(=O)(=O)c3ccc(Br)cc3)CC2)no1)N1CCCCC1 | -0.641% | –
Cc1ccc(NC(=O)c2cc(S(=O)(=O)NCCC3=CCCCC3)ccc2F)cc1C | 1.53% | –
Cc1ccccc1CSc1nc2c([nH]c3ccccc32)c(=O)n1C | -1.56% | –
CC(C)c1ccc(NC(=O)Cn2nnc(C(=O)NCCc3ccccc3)c2N)cc1 | 0.0037% | –

Structure (SMILES) | max response, negative = inhibition | Potency
COc1ccc(CNC(=O)c2cc3cccc(OC)c3oc2=O)cc1 | -0.986% | –
Cc1ccc(-c2c3c(=O)n(C)c(=O)n(C)c3cn2-n2cnnc2)cc1 | – | 10 µM (active)
COc1ccc(CC(=O)NCCc2sc3nc(-c4ccc(OC)cc4)nn3c2C)cc1 | -3.58% | –
O=C(Nc1cc(C(F)(F)F)ccc1Cl)c1nc2ccccc2nc1N1CCCCC1 | 2.61% | –
Cc1ccccc1CNC(=O)c1cccc(NC(=O)c2nsc3ccccc23)c1 | -4.52% | –
Cc1ccc(NC(=O)CSc2nnc3[nH]c(=O)cc(C)n23)cc1Cl | -1.01% | –
CCn1cc2nc(SCc3cccc(F)c3)n(CCc3ccccc3)c(=O)c2n1 | -3.27% | –
CSc1nn(Cc2cccc(C)c2)c(N)c1S(=O)(=O)c1ccccc1 | -5.62% | –
COc1ccc(OC)c(-n2nnc3c(sc4nc(C)c(Br)c(C)c43)c2=O)c1 | -8.66% | –
CC(=O)NC1=NN(C(C)=O)C(C)(c2ccc(Cl)s2)S1 (stereo not given) | – | 28.2 µM (active)
Cc1ccc(-n2c(SCC(=O)Nc3ncc(Cl)cc3Cl)nc3ccccc32)cc1 | 0.0613% | –
CCCCn1c(=N)c(S(=O)(=O)c2ccccc2)cc2c(=O)n3cccc(C)c3nc21 | 0.669% | –
O=C(COC(=O)[C@H](Cc1ccccc1)NC(=O)c1cccs1)Nc1cc(F)ccc1F | – | 20 µM (active)
CCOC(=O)c1cccc(NC(=O)c2cc(CN3CCCC3)on2)c1 | -1.68% | –
O=C(NCc1ccccc1)C(=O)NCC(c1ccco1)S(=O)(=O)c1ccc(Cl)cc1 (stereo not given) | -1.1% | –
CCOc1ccc(N(C)S(=O)(=O)c2cc(-c3cnc(C)o3)ccc2OC)cc1 | -8.69% | –
CCOC(=O)c1ccc(-n2c(CCC(=O)O)ccc2-c2ccccc2)cc1 | -12% | –
O=S(=O)(c1ccc2nc(NCc3ccccc3Cl)ccc2c1)N1CCCCC1 | -1.7% | –
CCc1ccc(-c2cc(C(=O)NCc3ccco3)c3ccccc3n2)s1 | – | 22.4 µM (active)
CCCNC(=O)c1ccc2c(c1)ncn2-c1ccc(C)cc1C | 0.948% | –
O=C(CC1N=C2c3ccccc3N=C(SCc3ccc(F)cc3)N2C1=O)NCc1cccs1 (stereo not given) | -4.42% | –
COc1cc(NC(=O)Nc2ccc(C)cc2)cc([N+](=O)[O-])c1 | -3.61% | –
